Screens (PubChem)
The list is not random: actives were taken first. Their share in the collection is about 22%.
Pf growth 48h = Primary qHTS for delayed death inhibitors of the malarial parasite plastid, 48 hour incubation; P. falciparum luciferase growth in erythrocytes, 48 h; Potency, µM (highest dose often 28.7 µM), actives largely listed as inhibitors; 310,000 tested, 5.9% active; AID 504832, 2011
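Here the parasites carry a stable luciferase gene and grow inside erythrocytes in Albumax-based RPMI medium with compound for one erythrocytic cycle. Activity is scored as loss of luminescent signal.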
Shiga toxin inh = A qHTS for Small Molecule Inhibitors of Shiga Toxin | Vero cells, Shiga toxin protein synthesis inhibition reporter | inhibition, % at 38.7 µM | 290,000 tested, 9.2% active | AID 2315, 2010; in the data active means inhibition mostly above about 28%, no sharp cut-off; inactive means mostly below about 43%
CHX counter = Cycloheximide Counterscreen for Small Molecule Inhibitors of Shiga Toxin; cell reporter, cycloheximide protein synthesis inhibition counterscreen; max response, %; 300,000 tested, 12% active; AID 2314, 2010; in the data active means max response mostly above about 13%, no sharp cut-off; inactive means mostly below about 14%; further: read at 38.3 µM for the half of the compounds with a filed dose
LmPK inh = qHTS Assay for Inhibitors of Leishmania Mexicana Pyruvate Kinase (LmPK); Potency, µM (highest dose often 57.5 µM), actives largely listed as inhibitors; AID 1721, 2009; 290,000 tested, 0.37% active; purified LmPK, Kinase-Glo ATP luminescence, 1 h; Q27686
Target sequence (Q27686 whole entry, looked up): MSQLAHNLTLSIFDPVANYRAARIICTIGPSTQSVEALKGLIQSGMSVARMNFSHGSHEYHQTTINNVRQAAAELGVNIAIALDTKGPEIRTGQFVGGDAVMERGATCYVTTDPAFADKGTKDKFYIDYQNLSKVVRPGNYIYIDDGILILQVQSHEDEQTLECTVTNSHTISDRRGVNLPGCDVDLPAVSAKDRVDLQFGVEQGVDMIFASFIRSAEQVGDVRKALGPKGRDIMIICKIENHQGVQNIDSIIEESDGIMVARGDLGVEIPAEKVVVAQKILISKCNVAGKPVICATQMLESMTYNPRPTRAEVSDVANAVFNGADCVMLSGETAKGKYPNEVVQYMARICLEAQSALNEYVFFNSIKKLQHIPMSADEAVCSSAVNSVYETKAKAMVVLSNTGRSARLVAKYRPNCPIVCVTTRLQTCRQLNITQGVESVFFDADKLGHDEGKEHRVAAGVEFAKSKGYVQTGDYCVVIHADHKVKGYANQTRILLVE
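Screened at intermediate enzyme activity to detect both inhibitors and activators: LmPK at 0.1 nM, with a 0.5 nM enzyme column as activation reference. PEP 0.5 mM, ADP 0.1 mM; ATP detected by luminescence after 1 h.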
Pf growth 96h = Primary qHTS for delayed death inhibitors of the malarial parasite plastid, 96 hour incubation | P. falciparum luciferase reporter growth, 96 h | Potency, µM (top dose mostly 28.7 µM), most hits filed as inhibitors | 320,000 tested, 6.9% active | AID 504834, 2011
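Cell-based qHTS: luciferase-tagged P. falciparum in erythrocytes (2% hematocrit, 0.05% parasitemia final) incubated with compounds for 96 hours, 37 C, 5% CO2; luciferase detection reagent then added and luminescence measured.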
Each line names hits and unclear results; the compound was inactive in the other large screens. Unless noted, the call rests on the fitted dose curve; in most records, active means well fitted inhibition curve with a large enough effect; inconclusive means small, poorly fitted or top-dose-only effect, or another doubt; inactive means no such curve, though single readings can be large or run the other way.

CC(=O)Nc1cc(-c2ccccc2)nn1Cc1ccc(Cl)cc1	none
Cc1cccc2cc(C#N)c(NCCCNS(=O)(=O)c3ccc(Cl)cc3)nc12	none
CN(C)N=Nc1ccc(-c2cn(Cc3ccccc3)cn2)cc1	Pf growth 48h inconclusive, Shiga toxin inh 41, CHX counter 47, Pf growth 96h 4.7µM
CN(C)CCCN(C(=O)c1ccc(S(=O)(=O)N2CCc3ccccc32)cc1)c1nc2ccc(Cl)cc2s1	Pf growth 48h 10.4µM, Pf growth 96h 5.22µM
Cc1ccc(C)c(-c2cc(C(=O)N/N=C/c3cccnc3)c3ccccc3n2)c1	Pf growth 48h inconclusive, Pf growth 96h 4.7µM
Cc1cc(C)cc(NC(=O)c2cccn2-c2ncc(C(F)(F)F)cc2Cl)c1	Pf growth 48h inconclusive, Pf growth 96h 13.1µM
C=CCN1C(=O)c2cccc3c(N4CCCCC4)ccc(c23)C1=O	Shiga toxin inh 130.1, CHX counter 46.2
COc1ccc(S(=O)(=O)N2CCC3(CC2)CC(=O)c2ccccc2O3)cc1OC	none (no result: Shiga toxin inh, CHX counter, LmPK inh)
c1ccc(-c2nc(NCCCN3CCOCC3)c3ccccc3n2)cc1	Pf growth 48h inconclusive (no result: Pf growth 96h)
O=C1NC(c2ccc(O)cc2)Nc2ccccc21 (configuration not stated)	CHX counter 13.1
CC1CCC(NC(=O)c2cc(Cl)nc3ccccc23)CC1 (configuration not stated)	none (no result: Shiga toxin inh, CHX counter, LmPK inh)
COC(=O)c1ccc(S(=O)(=O)N(C2CCCCC2)C2CCCCC2)n1C	Pf growth 48h 10.4µM, Pf growth 96h inconclusive
Cc1ccc(/C=N/c2sc3c(c2C#N)CCC3)s1	Shiga toxin inh 114, CHX counter 55, Pf growth 96h 7.4µM
COc1cc2c(C(=O)N3CCN(c4cccc(Cl)c4)CC3)cn(CC(C)C)c(=O)c2cc1OC	none (no result: Pf growth 48h, Pf growth 96h)
CCc1nnc(NC(=O)c2cccnc2SC)s1	none
CCOC(=O)c1nc(C)n(-c2ccc(Cl)cc2)n1	CHX counter 19.8
CC(=O)NC1=NN(C(C)=O)C(C)(c2cccs2)S1 (configuration not stated)	Pf growth 96h 10.4µM
COc1ccc(C(O)(CCC(C)C)C(CN2CCOCC2)c2ccccc2)cc1 (configuration not stated)	Pf growth 48h 1.7µM
CC1OC(OC2C(OC3C(O[C@H]4CC[C@]5(C)C6C=C[C@]78OC[C@@]9(CC[C@@H](C)[C@H](C)C97)[C@H](O)C[C@@]8(C)[C@]6(C)CC[C@H]5C4(C)C)OC(C)C(O)C3O)OC(CO)C(O)C2O)C(O)C(O)C1O (some centres not stated)	Pf growth 48h inconclusive, Pf growth 96h inconclusive
CC1CCN(C(=O)CN2C(=O)C(=O)N(C)C2=O)c2ccccc2S1 (configuration not stated)	none (no result: Shiga toxin inh, CHX counter, LmPK inh)
CC(=O)NC(c1ccc2ccccc2c1)c1ccc2cccnc2c1O (configuration not stated)	Pf growth 48h inconclusive
Cn1c(=O)c2c(nc(N/N=C/c3ccncc3)n2Cc2ccccc2)n(C)c1=O	Pf growth 48h inconclusive, Pf growth 96h inconclusive
O=C(CSc1nc2ccccc2c(=O)[nH]1)Nc1ccc(Br)cc1	none
O=C(Cc1ccccc1)Nc1cc([N+](=O)[O-])ccc1N1CCOCC1	Pf growth 96h inconclusive
Cc1ccc(NC(=O)C2Cc3ccccc3O/C2=N\O)cc1C (configuration not stated)	Shiga toxin inh 74, CHX counter 49
CC(C)CNC(=O)c1ccccc1NC(=O)CN(c1ccccc1)S(=O)(=O)N(C)C	Pf growth 48h 10µM
O=[N+]([O-])c1ccc(N2CCN(S(=O)(=O)c3ccc(Cl)c(Cl)c3)CC2)cc1NCCN1CCOCC1	Pf growth 48h inconclusive, Pf growth 96h 6.6µM
COc1ccc2c(c1)C(=NNc1ccc(C(=O)O)cc1)c1cc(OC)ccc1-2	Pf growth 48h inconclusive
O=C(CCc1ccccc1)Nc1ccccc1	Pf growth 96h inconclusive
O=C(O)c1cccc(NC(=S)N/N=C/c2ccccn2)c1	Shiga toxin inh 131, CHX counter 51, Pf growth 96h inconclusive
COc1cc2c(cc1OC)C(c1ccc(Cl)cc1)CC(=O)N2 (configuration not stated)	Pf growth 96h inconclusive
C/C(=N\Nc1ccc(C(=O)O)cc1)c1ccc(Cl)s1	Shiga toxin inh 61.6, CHX counter 40.3, Pf growth 96h inconclusive
CCN1CCN(C2=C(NS(=O)(=O)c3ccc(C)cc3)C(=O)c3ccccc3C2=O)CC1	Pf growth 48h 2.9µM, CHX counter 23, Pf growth 96h 1.7µM
O=C(Nc1ccc2c(c1)OCO2)c1ccc(Cl)c(S(=O)(=O)N2CCOCC2)c1	Pf growth 48h inconclusive, Shiga toxin inh 39, CHX counter 16
C=CCNC(=O)c1oc2ccc(S(=O)(=O)N3CCC4(CC3)OCCO4)cc2c1C	Pf growth 48h inconclusive
COc1cccc2c1C(=O)c1c(O)c3c(c(O)c1C2=O)C[C@](O)(C(=O)CO)C[C@@H]3O[C@H]1C[C@H](N)[C@@H](O)[C@H](C)O1	none (no result: Shiga toxin inh, CHX counter, LmPK inh)
CCCNC(=O)C1(CC2CC(c3ccccc3)=NO2)CCN(C(=O)c2ccccc2)CC1 (configuration not stated)	Pf growth 48h 12µM, Pf growth 96h inconclusive (no result: Shiga toxin inh, CHX counter, LmPK inh)
O=C(Nc1c[nH]c(=O)[nH]c1=O)c1cc([N+](=O)[O-])cc([N+](=O)[O-])c1	Pf growth 96h inconclusive
